Results as given in PubChem BioAssay AID1159580 (chemical genetic matrix, 2015).
Screen size: about 5,500 compounds; about 2,000 (36%) were called active. Another 18% or so got no clear call; they are omitted. No stated cut-off is given here; in the data, active means normalized growth mostly below about 0.91 (no sharp cut-off); inconclusive means no clear call, values can overlap the other calls; inactive means mostly above about 0.92. This is one part of the list.

Assay: chemical genetic growth profiling, strain panel (AID 1159580);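 further: tested at 20 µM; growth read once vehicle control cultures reached saturation at 30 °C; 1 = growth at the plate median or of vehicle wells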
Settings: growth OD

Measured: normalized growth

CC(=O)NC1SCCC1=O (stereo not drawn)
inactive: S. cerevisiae deletion strains, locus YAL021C, strain ccr4, stronger effect = lower value 1.01 | S. cerevisiae deletion strains, locus YAL026C, strain drs2, stronger effect = lower value 0.983 | S. cerevisiae deletion strains, locus YAL030W, strain snc1, stronger effect = lower value 0.975 | S. cerevisiae deletion strains, locus YBL061C, strain skt5, stronger effect = lower value 0.985 | S. cerevisiae deletion strains, locus YBR009C, strain hhf1, stronger effect = lower value 0.971 | S. cerevisiae deletion strains, locus YBR021W, strain FUR4, stronger effect = lower value 1.02 | S. cerevisiae deletion strains, locus YBR023C, strain chs3, stronger effect = lower value 0.977 | S. cerevisiae deletion strains, locus YBR171W, strain sec66, stronger effect = lower value 0.998 | S. cerevisiae deletion strains, locus YBR229C, strain ROT2, stronger effect = lower value 1.01 | S. cerevisiae deletion strains, locus YBR231C, strain swc5, stronger effect = lower value 0.996 | S. cerevisiae deletion strains, locus YBR279W, strain paf1, stronger effect = lower value 0.99 | S. cerevisiae deletion strains, locus YCL011C, strain gbp2, stronger effect = lower value 0.974 | S. cerevisiae deletion strains, locus YCL016C, strain dcc1, stronger effect = lower value 0.99 | S. cerevisiae deletion strains, locus YCL029C, strain bik1, stronger effect = lower value 1.02 | S. cerevisiae deletion strains, locus YCL061C, strain MRC1, stronger effect = lower value 1 | S. cerevisiae deletion strains, locus YCL069W, strain vba3, stronger effect = lower value 0.981 | S. cerevisiae deletion strains, locus YCR088W, strain abp1, stronger effect = lower value 0.984 | S. cerevisiae deletion strains, locus YDL005C, strain med2, stronger effect = lower value 1.01 | S. cerevisiae deletion strains, locus YDL035C, strain GPR1, stronger effect = lower value 1.03 | S. cerevisiae deletion strains, locus YDL040C, strain nat1, stronger effect = lower value 0.992 | S. cerevisiae deletion strains, locus YDL074C, strain BRE1, stronger effect = lower value 0.994 | S. cerevisiae deletion strains, locus YDL101C, strain DUN1, stronger effect = lower value 1.01 | S. cerevisiae deletion strains, locus YDL134C, strain PPH21, stronger effect = lower value 1.03 | S. cerevisiae deletion strains, locus YDL185W, strain tfp1, stronger effect = lower value 1.01 | S. cerevisiae deletion strains, locus YDL192W, strain arf1, stronger effect = lower value 1.01 | S. cerevisiae deletion strains, locus YDR001C, strain nth1, stronger effect = lower value 0.986 | S. cerevisiae deletion strains, locus YDR069C, strain doa4, stronger effect = lower value 0.977 | S. cerevisiae deletion strains, locus YDR101C, strain arx1, stronger effect = lower value 0.982 | S. cerevisiae deletion strains, locus YDR137W, strain rgp1, stronger effect = lower value 1.01 | S. cerevisiae deletion strains, locus YDR159W, strain sac3, stronger effect = lower value 0.945 | S. cerevisiae deletion strains, locus YDR162C, strain NBP2, stronger effect = lower value 1.02 | S. cerevisiae deletion strains, locus YDR195W, strain ref2 0.97 | S. cerevisiae deletion strains, locus YDR297W, strain sur2, stronger effect = lower value 0.985 | S. cerevisiae deletion strains, locus YDR318W, strain mcm21, stronger effect = lower value 1.02 | S. cerevisiae deletion strains, locus YDR334W, strain swr1, stronger effect = lower value 0.982 | S. cerevisiae deletion strains, locus YDR335W, strain msn5, stronger effect = lower value 0.99 | S. cerevisiae deletion strains, locus YDR388W, stronger effect = lower value 1.02 | S. cerevisiae deletion strains, locus YDR392W, strain spt3, stronger effect = lower value 0.889 | S. cerevisiae deletion strains, locus YDR502C, strain sam2, stronger effect = lower value 0.999 | S. cerevisiae deletion strains, locus YEL003W, strain gim4, stronger effect = lower value 0.976 | S. cerevisiae deletion strains, locus YEL037C, strain rad23, stronger effect = lower value 0.975 | S. cerevisiae deletion strains, locus YEL061C, strain CIN8 (second series), stronger effect = lower value 0.981 | S. cerevisiae deletion strains, locus YEL061C, strain CIN8, stronger effect = lower value 1 | S. cerevisiae deletion strains, locus YER015W, strain faa2, stronger effect = lower value 1.01 | S. cerevisiae deletion strains, locus YER016W, strain bim1, stronger effect = lower value 0.982 | S. cerevisiae deletion strains, locus YER110C, stronger effect = lower value 1.02 | S. cerevisiae deletion strains, locus YER111C, strain swi4, stronger effect = lower value 0.977 | S. cerevisiae deletion strains, locus YER155C, strain BEM2 (second series), stronger effect = lower value 0.958 | S. cerevisiae deletion strains, locus YER155C, strain BEM2, stronger effect = lower value 1.01 | S. cerevisiae deletion strains, locus YER167W, strain BCK2, stronger effect = lower value 1.02 | S. cerevisiae deletion strains, locus YFR010W, strain ubp6, stronger effect = lower value 0.983 | S. cerevisiae deletion strains, locus YGL078C, strain dbp3, stronger effect = lower value 1 | S. cerevisiae deletion strains, locus YGL086W, strain mad1, stronger effect = lower value 0.999 | S. cerevisiae deletion strains, locus YGL167C, strain pmr1, stronger effect = lower value 0.977 | S. cerevisiae deletion strains, locus YGL173C, strain kem1, stronger effect = lower value 0.974 | S. cerevisiae deletion strains, locus YGL227W, strain vid30, stronger effect = lower value 0.986 | S. cerevisiae deletion strains, locus YGL240W, strain doc1, stronger effect = lower value 0.988 | S. cerevisiae deletion strains, locus YGL248W, strain PDE1, stronger effect = lower value 0.999 | S. cerevisiae deletion strains, locus YGL253W, strain hxk2, stronger effect = lower value 0.989 | S. cerevisiae deletion strains, locus YGR135W, strain pre9, stronger effect = lower value 1.05 | S. cerevisiae deletion strains, locus YGR252W, strain gcn5, stronger effect = lower value 1 | S. cerevisiae deletion strains, locus YHR013C, strain ard1, stronger effect = lower value 0.943 | S. cerevisiae deletion strains, locus YHR027C, strain rpn1, stronger effect = lower value 1 | S. cerevisiae deletion strains, locus YHR030C, strain SLT2, stronger effect = lower value 1 | S. cerevisiae deletion strains, locus YHR079C, strain IRE1 (second series), stronger effect = lower value 1 | S. cerevisiae deletion strains, locus YHR094C, strain hxt1, stronger effect = lower value 1.02 | S. cerevisiae deletion strains, locus YHR129C, strain ARP1, stronger effect = lower value 1.01 | S. cerevisiae deletion strains, locus YHR142W, strain chs7, stronger effect = lower value 1.02 | S. cerevisiae deletion strains, locus YHR200W, strain rpn10, stronger effect = lower value 1.02 | S. cerevisiae deletion strains, locus YIL066C, strain RNR3, stronger effect = lower value 0.998 | S. cerevisiae deletion strains, locus YIL073C, strain SPO22, stronger effect = lower value 1.04 | S. cerevisiae deletion strains, locus YIL125W, strain kgd1, stronger effect = lower value 1.01 | S. cerevisiae deletion strains, locus YIR030C, strain dcg1, stronger effect = lower value 1.01 | S. cerevisiae deletion strains, locus YJL092W, strain hpr5, stronger effect = lower value 0.995 | S. cerevisiae deletion strains, locus YJL095W, strain BCK1 (second series), stronger effect = lower value 1 | S. cerevisiae deletion strains, locus YJL095W, strain BCK1, stronger effect = lower value 0.994 | S. cerevisiae deletion strains, locus YJL115W, strain asf1, stronger effect = lower value 0.979 | S. cerevisiae deletion strains, locus YJL129C, strain trk1, stronger effect = lower value 1 | S. cerevisiae deletion strains, locus YJL134W, strain LCB3, stronger effect = lower value 1.01 | S. cerevisiae deletion strains, locus YJL154C, strain vps35, stronger effect = lower value 0.975 | S. cerevisiae deletion strains, locus YJL164C, strain tpk1, stronger effect = lower value 1.01 | S. cerevisiae deletion strains, locus YJL166W, strain qcr8, stronger effect = lower value 0.995 | S. cerevisiae deletion strains, locus YJL168C, strain set2, stronger effect = lower value 1.02 | S. cerevisiae deletion strains, locus YJL187C, strain SWE1 (second series), stronger effect = lower value 0.989 | S. cerevisiae deletion strains, locus YJL187C, strain SWE1, stronger effect = lower value 0.992 | S. cerevisiae deletion strains, locus YJR043C, strain POL32, stronger effect = lower value 1 | S. cerevisiae deletion strains, locus YKL009W, strain mrt4, stronger effect = lower value 0.999 | S. cerevisiae deletion strains, locus YKL068W, stronger effect = lower value 1 | S. cerevisiae deletion strains, locus YKL085W, strain MDH1 (second series), stronger effect = lower value 1.01 | S. cerevisiae deletion strains, locus YKL085W, strain MDH1, stronger effect = lower value 1.01 | S. cerevisiae deletion strains, locus YKL160W, strain elf1, stronger effect = lower value 1.04 | S. cerevisiae deletion strains, locus YKL190W, strain CNB1, stronger effect = lower value 0.998 | S. cerevisiae deletion strains, locus YKR001C, strain vps1, stronger effect = lower value 1.01 | S. cerevisiae deletion strains, locus YKR026C, strain gcn3, stronger effect = lower value 0.977 | S. cerevisiae deletion strains, locus YKR091W, strain srl3, stronger effect = lower value 0.99 | S. cerevisiae deletion strains, locus YLL001W, strain dnm1, stronger effect = lower value 1.02 | S. cerevisiae deletion strains, locus YLL026W, stronger effect = lower value 1 | S. cerevisiae deletion strains, locus YLL041C, strain sdh2, stronger effect = lower value 0.997 | S. cerevisiae deletion strains, locus YLR027C, strain aat2, stronger effect = lower value 1 | S. cerevisiae deletion strains, locus YLR039C, strain RIC1, stronger effect = lower value 1.01 | S. cerevisiae deletion strains, locus YLR058C, strain SHM2, stronger effect = lower value 1.01 | S. cerevisiae deletion strains, locus YLR102C, strain apc9, stronger effect = lower value 1.01 | S. cerevisiae deletion strains, locus YLR221C, strain rsa3, stronger effect = lower value 1.01 | S. cerevisiae deletion strains, locus YLR258W, strain gsy2, stronger effect = lower value 0.985 | S. cerevisiae deletion strains, locus YLR262C, strain YPT6 (second series), stronger effect = lower value 0.99 | S. cerevisiae deletion strains, locus YLR262C, strain YPT6, stronger effect = lower value 1 | S. cerevisiae deletion strains, locus YLR268W, strain sec22, stronger effect = lower value 1 | S. cerevisiae deletion strains, locus YLR320W, strain mms22, stronger effect = lower value 0.999 | S. cerevisiae deletion strains, locus YLR330W, strain CHS5, stronger effect = lower value 1.01 | S. cerevisiae deletion strains, locus YLR342W, strain FKS1 (second series), stronger effect = lower value 1.07 | S. cerevisiae deletion strains, locus YLR342W, strain FKS1, stronger effect = lower value 0.979 | S. cerevisiae deletion strains, locus YLR357W, strain rsc2, stronger effect = lower value 0.991 | S. cerevisiae deletion strains, locus YLR370C, strain arc18, stronger effect = lower value 0.992 | S. cerevisiae deletion strains, locus YLR371W, strain rom2, stronger effect = lower value 1.01 | S. cerevisiae deletion strains, locus YLR384C, strain iki3, stronger effect = lower value 0.979 | S. cerevisiae deletion strains, locus YLR418C, strain cdc73, stronger effect = lower value 1.02 | S. cerevisiae deletion strains, locus YML016C, strain PPZ1, stronger effect = lower value 0.998 | S. cerevisiae deletion strains, locus YML032C, strain rad52, stronger effect = lower value 0.995 | S. cerevisiae deletion strains, locus YML120C, strain ndi1, stronger effect = lower value 0.985 | S. cerevisiae deletion strains, locus YML124C, strain tub3, stronger effect = lower value 1.01 | S. cerevisiae deletion strains, locus YMR058W, strain fet3, stronger effect = lower value 0.989 | S. cerevisiae deletion strains, locus YMR078C, strain ctf18, stronger effect = lower value 1.01 | S. cerevisiae deletion strains, locus YMR125W, strain sto1, stronger effect = lower value 0.959 | S. cerevisiae deletion strains, locus YMR129W, stronger effect = lower value 0.995 | S. cerevisiae deletion strains, locus YMR205C, strain PFK2, stronger effect = lower value 0.969 | S. cerevisiae deletion strains, locus YMR223W, strain ubp8, stronger effect = lower value 1.03 | S. cerevisiae deletion strains, locus YMR231W, strain pep5, stronger effect = lower value 0.976 | S. cerevisiae deletion strains, locus YMR307W, strain GAS1, stronger effect = lower value 0.996 | S. cerevisiae deletion strains, locus YNL067W, strain RPL9B, stronger effect = lower value 0.987 | S. cerevisiae deletion strains, locus YNL071W, strain lat1, stronger effect = lower value 0.984 | S. cerevisiae deletion strains, locus YNL209W, strain ssb2, stronger effect = lower value 0.979 | S. cerevisiae deletion strains, locus YNL233W, strain BNI4, stronger effect = lower value 0.984 | S. cerevisiae deletion strains, locus YNL248C, strain rpa49, stronger effect = lower value 1.01 | S. cerevisiae deletion strains, locus YNL250W, strain rad50, stronger effect = lower value 1.04 | S. cerevisiae deletion strains, locus YNL271C, strain bni1, stronger effect = lower value 1.01 | S. cerevisiae deletion strains, locus YNL298W, strain CLA4, stronger effect = lower value 1.01 | S. cerevisiae deletion strains, locus YNL307C, strain MCK1, stronger effect = lower value 1.02 | S. cerevisiae deletion strains, locus YNL322C, strain KRE1 (second series), stronger effect = lower value 0.989 | S. cerevisiae deletion strains, locus YNR049C, strain mso1, stronger effect = lower value 0.975 | S. cerevisiae deletion strains, locus YNR052C, strain pop2, stronger effect = lower value 1.01 | S. cerevisiae deletion strains, locus YOL006C, strain TOP1, stronger effect = lower value 0.961 | S. cerevisiae deletion strains, locus YOL012C, strain htz1 1.01 | S. cerevisiae deletion strains, locus YOL147C, strain pex11, stronger effect = lower value 1.01 | S. cerevisiae deletion strains, locus YOR001W, strain rrp6, stronger effect = lower value 1.01 | S. cerevisiae deletion strains, locus YOR061W, strain CKA2, stronger effect = lower value 1.01 | S. cerevisiae deletion strains, locus YOR069W, strain VPS5, stronger effect = lower value 1 | S. cerevisiae deletion strains, locus YOR070C, strain gyp1, stronger effect = lower value 0.986 | S. cerevisiae deletion strains, locus YOR080W, strain dia2, stronger effect = lower value 0.987 | S. cerevisiae deletion strains, locus YOR083W, strain WHI5, stronger effect = lower value 1.05 | S. cerevisiae deletion strains, locus YOR106W, strain vam3, stronger effect = lower value 1.01 | S. cerevisiae deletion strains, locus YOR136W, strain idh2, stronger effect = lower value 1 | S. cerevisiae deletion strains, locus YOR144C, strain elg1, stronger effect = lower value 1 | S. cerevisiae deletion strains, locus YOR184W, strain ser1, stronger effect = lower value 1.03 | S. cerevisiae deletion strains, locus YOR265W, strain rbl2, stronger effect = lower value 0.997 | S. cerevisiae deletion strains, locus YOR270C, strain vph1, stronger effect = lower value 0.973 | S. cerevisiae deletion strains, locus YOR290C, strain snf2, stronger effect = lower value 0.919 | S. cerevisiae deletion strains, locus YOR316C, strain cot1, stronger effect = lower value 1.01 | S. cerevisiae deletion strains, locus YPL051W, strain arl3, stronger effect = lower value 1.01 | S. cerevisiae deletion strains, locus YPL055C, strain LGE1, stronger effect = lower value 0.93 | S. cerevisiae deletion strains, locus YPL078C, strain atp4, stronger effect = lower value 1.01 | S. cerevisiae deletion strains, locus YPL106C, strain sse1, stronger effect = lower value 0.978 | S. cerevisiae deletion strains, locus YPL240C, strain hsp82, stronger effect = lower value 0.994 | S. cerevisiae deletion strains, locus YPR119W, strain clb2, stronger effect = lower value 1.01 | S. cerevisiae deletion strains, locus YPR141C, strain kar3, stronger effect = lower value 1 | S. cerevisiae deletion strains, locus YPR163C, strain tif3, stronger effect = lower value 1.02 | S. cerevisiae deletion strains, locus YPR167C, strain met16, stronger effect = lower value 1.01 | S. cerevisiae deletion strains, strain wtn01, stronger effect = lower value 1.01 | S. cerevisiae strains, strain wild type, stronger effect = lower value 1.01
